Laboratory results as given in PubChem BioAssay (EPA / NIEHS).
Results filed as inconclusive are left out. Activity calls are given as the source filed them. How the source made its calls, unless noted: active means hit-call score of the fitted dose curve at least 0.9, where 1 is the maximum; inactive means score below 0.9.

Columns and labels:
DIO2 (gene 1734) = experiment: CCTE_GLTED_hDIO2: CCTE's human Deiodinase 2 (DIO2) Inhibition Assay, Great Lakes Toxicology and Ecology Division (GLTED) Lab (AID 2284050; active means hit-call score of the fitted dose curve at least 0.9, where 1 is the maximum)
Method in brief: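 Readout: absorbance from Sandell-Kolthoff detection of free iodide released by human DIO2 during a 3 h incubation with chemical. Cell-free format, n=3; activity fitted relative to DMSO negative control.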

[1] = CCTE_Deisenroth_AIME_384WELL_CTox_Inactive: Cytotoxicity Assessment (CTOX) in CCTE's 384-well Estrogen Receptor Transactivation Assay without AIME metabolic competence (metabolism negative), Deisenroth Lab (AID 2284039; active means hit-call score of the fitted dose curve at least 0.9, where 1 is the maximum;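 further: cell viability via live-cell protease substrate cleaved to fluorescent probe; cells exposed 24 h to medium preincubated 2 h with alginate-water beads without S9; loss of fluorescence signal means loss of viability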)
Method in brief: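 Fluorescence from a live-cell protease substrate, read after 24 h in VM7Luc4E2 cells, indicated viability. Test medium came from a 2 h AIME step without hepatic S9 (alginate-water microspheres); concentrations spanned 0.002 - 200 uM, single technical replicate per run.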

[2] = biological target: Estrogen receptor (Homo sapiens) (UniProt P03372); experiment: CCTE_Deisenroth_AIME_384WELL_LUC_Shift: CCTE's 384-well Estrogen Receptor Transactivation Assay with AIME metabolic competence data shift (ERTA luciferase; difference in metabolism positive and negative), Deisenroth Lab (AID 2284041);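 further: shift is response with S9 minus without S9 so positive means metabolism raised ER signal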
Method in brief: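 Here, parent compounds undergo 2 h phase I metabolism by PB/BNF-induced rat S9 before 24 h transactivation in VM7Luc4E2 cells; the curve models S9-positive minus S9-negative response over a 10-point series.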

[3] = CCTE_Shafer_MEA_dev_active_electrodes_number: CCTE's Neural Network Formation Assay for Number of Active Electrodes, Shafer Lab (AID 2284040; active means hit-call score of the fitted dose curve at least 0.9, where 1 is the maximum;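 on AC50: potency for loss of active electrodes versus DMSO so lower counts are hits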)
Method in brief: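 Developing rat cortical networks on MEAs, exposed DIV 0–12. Value is the AUC of active-electrode counts (≥5 spikes/min) from days 5, 7, 9, 12, relative to DMSO.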

[4] = CCTE_Shafer_MEA_dev_burst_rate: CCTE's Neural Network Formation Assay for Burst Rate, Shafer Lab (AID 2284042);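 on AC50: potency for loss of burst rate below DMSO control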
Method in brief: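 Developmental network assay measuring how 12-day exposure of rat cortical neuron cultures alters bursting on extracellular MEA recordings. Values are AUC of well-mean burst rate across four recording days, relative to DMSO vehicle.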

[5] = CCTE_Shafer_MEA_dev_bursting_electrodes_number: CCTE's Neural Network Formation Assay for Number of Bursting Electrodes, Shafer Lab (AID 2284043; active means hit-call score of the fitted dose curve at least 0.9, where 1 is the maximum;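 on AC50: potency is for loss of bursting electrodes relative to DMSO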)
Method in brief: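 Counted: electrodes with burst rate ≥1 per 2 min in each well. Cells: primary rat cortex, 1.5 x 10^5/well, on 16-electrode MEA wells. Exposure: DIV 0–12, compound renewed DIV 5 and 9. Recording days 5, 7, 9, 12; AUC vs DMSO baseline.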

[6] = CCTE_Shafer_MEA_dev_per_burst_interspike_interval: CCTE's Neural Network Formation Assay for Burst Interspike Interval, Shafer Lab (AID 2284044);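 further: mean spike spacing inside bursts as AUC over recordings on days 5 7 9 12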;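 on AC50: potency for a decrease of within-burst interspike interval below DMSO level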
Method in brief: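 Rat cortical primary cultures, 16 electrodes/well; compound from plating, renewed with full media change DIV 5 and 9. Spikes via adaptive detector; per-burst ISI well-mean over active bursting electrodes; AUC of DIV 5/7/9/12 recordings; loss-direction fit vs DMSO.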

[7] = CCTE_Shafer_MEA_dev_burst_duration_mean: CCTE's Neural Network Formation Assay for Mean Burst Duration, Shafer Lab (AID 2284045);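 on AC50: curve fitted for loss meaning shorter burst duration than DMSO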
Method in brief: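 Network-formation assay in primary rat cortical neurons; treatment spans twelve days of development. Mean burst duration per well is integrated by trapezoidal AUC and fitted in the loss-of-signal direction against DMSO baseline.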

[8] = CCTE_Shafer_MEA_dev_interburst_interval_mean: CCTE's Neural Network Formation Assay for Mean Interburst Interval, Shafer Lab (AID 2284046);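 further: well-mean interburst interval of bursting electrodes as AUC over four recording days; curve fitted for decrease in interburst interval relative to DMSO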
Method in brief: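 Network formation assay in primary rat cortical cultures, exposed from DIV 0 to 12. Mean interburst interval per well, integrated as AUC over four recordings.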

[9] = CCTE_Shafer_MEA_dev_inter_network_spike_interval_mean: CCTE's Neural Network Formation Assay for Mean Inter-network Spike Interval, Shafer Lab (AID 2284047)
Method in brief: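 Compound was given at plating to primary rat cortical neurons and renewed with full medium changes on DIV 5 and 9. Extracellular activity was recorded on days 5, 7, 9, 12; AUC values were fitted for loss relative to DMSO control.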

[10] = CCTE_Shafer_MEA_dev_network_spike_number: CCTE's Neural Network Formation Assay for Number of Network Spikes, Shafer Lab (AID 2284048);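 further: synchronized bursts across electrodes counted on days 5 7 9 12 and integrated as AUC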;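 on AC50: fit as a loss of signal meaning fewer network spikes than DMSO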
Method in brief: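 Extracellular recordings from 16-electrode wells track network formation in rat cortical cultures under continuous treatment from plating. The endpoint is network spike number, expressed as AUC across DIV 5–12 relative to DMSO vehicle.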

[11] = CCTE_Shafer_MEA_dev_network_spike_peak: CCTE's Neural Network Formation Assay for Mean Number of Electrodes in Network Spike, Shafer Lab (AID 2284049);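 on AC50: fitted for loss of signal meaning fewer electrodes in network spikes than DMSO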
Method in brief: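 Continuous 12-day exposure of rat cortical cultures, starting at plating, on MEA plates. Endpoint: electrodes participating in network-spike peaks, AUC across DIV 5–12, DMSO as negative control.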

[12] = CCTE_Shafer_MEA_dev_spike_duration_mean: CCTE's Neural Network Formation Assay for Mean Spike Duration, Shafer Lab (AID 2284051);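 further: mean network spike duration pooled as area under curve over DIV 5 to 12 recordings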;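 on AC50: potency for a decrease in mean network spike duration versus DMSO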
Method in brief: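 With DMSO as baseline, loss of mean network spike duration was scored from extracellular recordings of rat cortical neurons on MEA plates. Exposure spanned plating to DIV 12; the four recording days were collapsed into one AUC value.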

[13] = CCTE_Shafer_MEA_dev_network_spike_duration_std: CCTE's Neural Network Formation Assay for Standard Deviation of Network Spike Duration, Shafer Lab (AID 2284052);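 further: area under curve of spike duration SD across recording days 5 to 12; hits are decreases in network spike duration SD versus DMSO vehicle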
Method in brief: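 Developing networks of rat cortical neurons were exposed over twelve days in vitro on 48-well MEA plates. Trapezoidal AUC of recordings (DIV 5–12) was analysed for signal loss relative to DMSO vehicle.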

[14] = CCTE_Shafer_MEA_dev_per_network_spike_spike_number_mean: CCTE's Neural Network Formation Assay for Mean Number of Spikes in a Network Spike, Shafer Lab (AID 2284053)
Method in brief: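 First, rat cortical cells (1.5 x 10^5/well) were seeded onto MEA wells; second, dosing began at plating and was refreshed on DIV 5 and 9; finally, network-spike spike counts across DIV 5–12 were summarized as AUC.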

[15] = CCTE_Shafer_MEA_dev_per_network_spike_spike_percent: CCTE's Neural Network Formation Assay for Percent of Spikes in a Network Spike, Shafer Lab (AID 2284054)
Method in brief: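 Developing networks of rat cortical neurons are dosed at day 0 and recorded extracellularly four times up to day 12. The endpoint is the area under the curve of percent spikes in network spikes, fitted in the negative direction relative to DMSO.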

[16] = UKN5_HCS_SBAD2_cell_viability: Viability Assessment in the University of Konstanz (UKN) Leist Lab Neurite Outgrowth Assay in human iPSC-derived immature Dorsal Root Ganglia Neurons (UKN5) (AID 2284056)
Method in brief: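 iPSC-derived immature peripheral neurons (SBAD2) seeded on Matrigel with CHIR99021, SU5402 and DAPT, dosed 1 h later for 24 h. Viability from Hoechst H-33342 and calcein-AM live staining, high-content imaging; bidirectional fit versus DMSO.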

[17] = CCTE_Shafer_MEA_dev_LDH: CCTE's Lactate Dehydrogenase Assay for Cytotoxicity in the Neural Network Formation Assay, Shafer Lab (AID 2284068; active means hit-call score of the fitted dose curve at least 0.9, where 1 is the maximum;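 further: exposure for twelve days from plating with re-dosing on DIV 5 and 9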)
Method in brief: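 Developing rat cortical networks on MEA plates are exposed to compound for 12 days from plating. LDH activity is measured spectrophotometrically, with DMSO as baseline.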

[18] = UKN5_HCS_SBAD2_neurite_outgrowth: University of Konstanz (UKN) Leist Lab Neurite Outgrowth Assay in human iPSC-derived immature Dorsal Root Ganglia Neurons (UKN5) (AID 2284070); conditions: actives raise or lower the signal
Method in brief: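 Cryopreserved SBAD2 peripheral neurons were seeded at 100.000 cells/cm2 in N2-S/KSR medium containing CHIR99021, SU5402 and DAPT, then exposed to compounds for 24 h. Neurite area from calcein-AM high-content imaging was fitted bidirectionally against DMSO.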

[19] = CCTE_Shafer_MEA_dev_AB: CCTE's Alamar Blue Assay for Cytotoxicity in the Neural Network Formation Assay, Shafer Lab (AID 2284083; active means hit-call score of the fitted dose curve at least 0.9, where 1 is the maximum;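 further: resazurin reduction fluorescence as viability of cultured neurons; twelve days of exposure from plating with re-dosing on DIV 5 and 9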)
Method in brief: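 Cytotoxicity companion to the developmental MEA: primary rat cortical neurons, 12-day exposure starting day 0, compound refreshed DIV 5 and 9; resazurin fluorescence, fitted against DMSO vehicle.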

Measured: AC50

Chain of Estrogen receptor (Homo sapiens) (P03372 whole entry, looked up): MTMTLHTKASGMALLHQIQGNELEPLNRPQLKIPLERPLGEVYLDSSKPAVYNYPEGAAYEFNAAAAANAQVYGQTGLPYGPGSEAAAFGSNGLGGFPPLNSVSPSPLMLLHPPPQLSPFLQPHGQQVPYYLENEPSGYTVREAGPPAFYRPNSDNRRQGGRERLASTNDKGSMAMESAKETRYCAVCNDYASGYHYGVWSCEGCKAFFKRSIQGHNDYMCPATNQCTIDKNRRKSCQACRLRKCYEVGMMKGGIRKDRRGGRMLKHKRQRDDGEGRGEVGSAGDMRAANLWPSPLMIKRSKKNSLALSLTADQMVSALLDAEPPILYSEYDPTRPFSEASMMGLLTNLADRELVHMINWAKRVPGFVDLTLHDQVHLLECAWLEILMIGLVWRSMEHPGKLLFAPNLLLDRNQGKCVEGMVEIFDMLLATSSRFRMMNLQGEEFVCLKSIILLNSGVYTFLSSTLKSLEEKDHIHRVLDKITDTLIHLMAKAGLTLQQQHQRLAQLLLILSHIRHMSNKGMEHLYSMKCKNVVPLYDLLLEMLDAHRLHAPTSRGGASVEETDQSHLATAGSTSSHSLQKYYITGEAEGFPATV

CCN(CC)CCOc1ccc(C(=C(Cl)c2ccccc2)c2ccccc2)cc1
active: DIO2 (gene 1734) 53.3 µM

c1ccc2occc2c1
inactive: [1] | [2]

CCCCCCCCCCCCCCCCO
inactive: [2] | DIO2 (gene 1734)

O=C1NC(=O)C(c2ccccc2)(c2ccccc2)N1
not listed: DIO2 (gene 1734) | [1] | [2] | [19]
inactive: all other assays above

CN(C)CCCN1c2ccccc2Sc2ccc(Cl)cc21
inactive: [9]
active: [3] 5.17 µM | [4] 5.08 µM | [5] 4.33 µM | [6] 8.95 µM | [7] 4.79 µM | [8] 7.95 µM | [10] 8.7 µM | [11] 5.16 µM | [12] 3.38 µM | [13] 2.81 µM | [14] 4.44 µM | [15] 9.39 µM | [16] 13.7 µM | [17] 5.01 µM | [18] 6.11 µM | [19] 15 µM

CC1(C)C(=O)NC(=O)N1CO
inactive: [1] | [2]

CCCCCCCCCCCCCCOS(=O)(=O)O
active: DIO2 (gene 1734) 36.9 µM

Cc1c(C)c2c(c(C)c1O)CCC(C)(COc1ccc(CC3SC(=O)NC3=O)cc1)O2 (centres undefined)
active: DIO2 (gene 1734) 70.1 µM

CCCCCCC(C=O)=Cc1ccccc1
inactive: [1]
active: DIO2 (gene 1734) 15.2 µM

CCCCCCCC(=O)OC
inactive: [1] | [2]

O=C(O)CC(O)(CC(=O)O)C(=O)O
inactive: [2]

Cc1ccc(-c2cc(C(F)(F)F)nn2-c2ccc(S(N)(=O)=O)cc2)cc1
active: DIO2 (gene 1734) 156 µM

O=C(O)c1[nH]n(-c2ccc(S(=O)(=O)O)cc2)c(=O)c1N=Nc1ccc(S(=O)(=O)O)cc1
active: [1] 100 µM
inactive: [2]

O=C(Oc1ccccc1)c1cccc(C(=O)Oc2ccccc2)c1
active: DIO2 (gene 1734) 42.3 µM

S=c1[nH]c2ccccc2s1
active: DIO2 (gene 1734) 53.4 µM

CC(=O)O[C@]1(C(C)=O)CC[C@H]2[C@@H]3C=C(Cl)C4=CC(=O)[C@@H]5C[C@@H]5[C@]4(C)[C@H]3CC[C@@]21C
inactive: DIO2 (gene 1734)

OCC(O)CO
not listed: DIO2 (gene 1734) | [1] | [2] | [16] | [17] | [18]
inactive: all other assays above

O=Cc1ccccc1C=O
active: DIO2 (gene 1734) 46.6 µM

COC(=O)[C@H]1[C@H]2C[C@@H]3c4[nH]c5cc(OC)ccc5c4CCN3C[C@H]2C[C@@H](OC(=O)c2cc(OC)c(OC)c(OC)c2)[C@@H]1OC
inactive: [9]
active: [3] 5.24 µM | [4] 5.23 µM | [5] 3.34 µM | [6] 3.76 µM | [7] 2.43 µM | [8] 3.27 µM | [11] 5.07 µM | [12] 2.71 µM | [13] 2.18 µM | [14] 4.8 µM | [15] 15.3 µM | [17] 6.75 µM | [19] 10 µM

O=C(O)CN(CC(=O)O)CC(=O)O
active: [2] 233 µM

COC(=O)CCC(=O)OC
inactive: [2]
